Compound activity as filed in PubChem BioAssay.
Shown are actives, neighbours in structure and some others; about 3.1% of the full set was active somewhere.
FadD28 binding – blocks FadD28 binding to the bisubstrate probe | fluorescence polarization | inhibition, % at 12.5 µM | 0.22% of 360,000 active; in the data active = inhibition above about 8.5%, passing the limit was not always enough
3CLpro inhibitor – SARS-CoV 3CLpro protease inhibition | P0C6X7 | recombinant SARS-CoV 3CLpro, quenched FRET peptide cleavage | inhibition, % at 6 µM | 0.14% of 290,000 active | AID 1706; in the data active = inhibition above about 12%
FBA Mtb inh – inhibitors of M. tuberculosis fructose-bisphosphate aldolase. P9WQA3. purified M. tuberculosis FBA, fluorescence read-out. inhibition, % at 1 µM. 2.3% of 360,000 active. AID 588726; in the data active = inhibition above about 27%;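 also: 0% = vehicle and 100% = reference inhibitor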
Target sequence (P9WQA3 whole entry, looked up): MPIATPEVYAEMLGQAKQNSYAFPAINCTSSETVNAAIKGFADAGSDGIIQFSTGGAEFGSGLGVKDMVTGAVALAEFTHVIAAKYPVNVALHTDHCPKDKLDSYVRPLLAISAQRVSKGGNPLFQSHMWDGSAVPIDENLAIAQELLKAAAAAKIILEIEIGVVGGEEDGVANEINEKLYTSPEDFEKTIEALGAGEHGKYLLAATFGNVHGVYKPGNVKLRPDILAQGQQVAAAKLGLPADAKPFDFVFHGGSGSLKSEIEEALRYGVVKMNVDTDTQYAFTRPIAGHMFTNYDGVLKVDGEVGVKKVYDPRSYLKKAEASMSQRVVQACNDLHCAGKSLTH
GDH-TPI inh – GDH-TPI coupled enzyme inhibition counter-screen; GDH-TPI coupled enzyme counterscreen, NADH absorbance; inhibition, % at 4.8 µM; 1.2% of 360,000 active; in the data active = inhibition above about 30%;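 also: 0% = DMSO wells and 100% = wells lacking the enzyme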
BioA inh – BioA (M. tuberculosis) enzyme inhibition. 0.096% of 360,000 active. purified M. tuberculosis BioA enzyme, plate reader. AID 602481. inhibition, % at 9.99 µM; in the data active = inhibition above about 40%
Starred values were filed as active, the others as inactive.

For O=C(NN=Cc1ccccc1C(=O)O)c1ccc(NS(=O)(=O)c2cccs2)cc1 the results were FadD28 binding -0.9, FBA Mtb inh -1.4, GDH-TPI inh 36.8* and BioA inh -0.3.
For CC(=O)Nc1ccc(NC(=O)COc2cc(C)cc3oc(=O)cc(C)c23)cc1 the results were FadD28 binding -1.3, 3CLpro inhibitor 1.0, FBA Mtb inh 2.0, GDH-TPI inh 3.1 and BioA inh -0.4.
For COc1ccccc1Oc1c(C)oc2c(CN(C)C)c(O)ccc2c1=O the results were FadD28 binding -1.9, 3CLpro inhibitor -2.1, FBA Mtb inh active, GDH-TPI inh 23.3 and BioA inh -0.4.
Screening C=CCn1c(N)c(C(=O)OCCC)c2nc3ccccc3nc21 returned FadD28 binding -1.9, 3CLpro inhibitor 5.6, FBA Mtb inh 174.7*, GDH-TPI inh 17.4 and BioA inh 10.1.
COc1cc(/C=C(/C#N)C(=O)c2c(C)[nH]c3ccccc23)ccc1OCC#N was read as FadD28 binding -2.2, 3CLpro inhibitor -5.3, FBA Mtb inh 2.6, GDH-TPI inh 37.7* and BioA inh -0.8.
For O=C(N/N=C/c1ccc(N2CCOCC2)s1)c1ccc(O)cc1 the results were FadD28 binding 0.3, FBA Mtb inh 1.0, GDH-TPI inh 33.9* and BioA inh -5.7.
CC(=O)Nc1ccc(S(=O)(=O)Nc2nc3ccccc3nc2N2CCCCCC2)cc1 was read as FadD28 binding 0.4, 3CLpro inhibitor 7.0, FBA Mtb inh 9.8, GDH-TPI inh 32.5* and BioA inh 8.4.
Screening COc1ccccc1-c1cnc2c(c1)C(=O)N([C@@H](C)CO)C[C@@H](C)[C@@H](CN(C)Cc1cncnc1)O2 returned BioA inh -5.5.
COCCNc1oc(-c2ccccc2Cl)nc1C#N was read as FadD28 binding -3.2, 3CLpro inhibitor 4.2, FBA Mtb inh 8.7, GDH-TPI inh 14.9 and BioA inh 1.3.
For O=c1cc(-c2ccccc2)c2ccc(O)c(CN3CCCCC3)c2o1 the results were FadD28 binding -3.5, 3CLpro inhibitor -2.4, FBA Mtb inh 8.0, GDH-TPI inh -0.5 and BioA inh 5.5.
Screening CCCN(C)C[C@@H]1Oc2ncc(C#CCOC)cc2C(=O)N([C@@H](C)CO)C[C@@H]1C returned BioA inh -1.7.
CCOc1cccc(C=NNc2ccc(S(=O)(=O)Nc3ccccc3C(=O)O)cc2[N+](=O)[O-])c1O was read as FadD28 binding 17.3*, FBA Mtb inh -3.6, GDH-TPI inh 15.9 and BioA inh 3.3.
For COc1cc(C=NNC(=O)C(=O)Nc2cccc(Cl)c2)cc(OC)c1O the results were FadD28 binding -0.6, FBA Mtb inh -3.9, GDH-TPI inh 38.9* and BioA inh -0.8.
O=C(Cc1ccccc1)N[C@H]1CC[C@@H](CC(=O)N2CCOCC2)O[C@@H]1CO was read as BioA inh -5.2.
For Cc1noc(C)c1S(=O)(=O)N(C)C[C@@H]1Oc2ccc(NC(=O)Nc3cccc4ccccc34)cc2CC(=O)N([C@@H](C)CO)C[C@H]1C the results were BioA inh -2.5.
`COC(=O)c1c(C(=O)OC)c(-c2ccc(OC)cc2)n2c1CS(=O)C2` (configuration not stated) gave FadD28 binding 0.6, 3CLpro inhibitor 0.7, FBA Mtb inh 0.0, GDH-TPI inh 5.0 and BioA inh 17.1.
CC=Cc1ccc2n(c1=O)C[C@@H]1[C@@H](CO)[C@H](C(=O)N[C@@H](C)c3ccccc3)[C@H]2N1Cc1cncnc1 (mixture of isomers) was read as BioA inh -1.3.
Screening COC(=O)C1CCN(C(=O)c2ccc3nccnc3c2)CC1 returned FadD28 binding 0.1, 3CLpro inhibitor 3.9, FBA Mtb inh 0.1, GDH-TPI inh 7.9 and BioA inh -0.8.
For O=C1CCC/C1=C/Nc1cccc(F)c1 the results were FadD28 binding -0.3, 3CLpro inhibitor 4.0, FBA Mtb inh -1.0 and GDH-TPI inh 34.6*.
`COCC(=O)Nc1ccc2c(c1)[C@H]1C[C@@H](CC(=O)N3CCCCC3)O[C@H](CO)[C@H]1O2` gave BioA inh -1.3.
`C[C@H](CO)N1C[C@H](C)[C@H](CN(C)Cc2ccc3c(c2)OCO3)OCCCC[C@H](C)Oc2ccc(NS(=O)(=O)c3ccc(F)cc3)cc2C1=O` gave BioA inh 3.8.
For COCC(=O)N(C)C[C@@H]1Oc2ncc(C#Cc3ccc(OC)cc3)cc2C(=O)N([C@H](C)CO)C[C@@H]1C the results were BioA inh -2.1.
For Cc1ccc2oc(=O)cc(CN3CC(C)OC(C)C3)c2c1 (configuration not stated) the results were FadD28 binding -0.3, 3CLpro inhibitor 3.3, FBA Mtb inh -2.4, GDH-TPI inh 10.3 and BioA inh -0.2.
`COCCCn1c(C)nc2c(c1=O)c1nc3ccccc3nc1n2CCc1ccccc1` gave FadD28 binding -3.1, 3CLpro inhibitor 0.1, FBA Mtb inh 35.9*, GDH-TPI inh 19.8 and BioA inh 0.1.
`CN(C)C(=O)c1ccc(-c2ccc([C@H]3[C@@H](CO)N4CCCCN(C(=O)C5CCC5)C[C@@H]34)cc2)cc1` gave BioA inh -0.4.
C[C@H]1CN([C@@H](C)CO)C(=O)c2cccc(NC(=O)C3CCCCC3)c2O[C@H]1CN(C)C(=O)Nc1ccccc1 was read as BioA inh 0.2.
For CCn1cc(/C=C(\NC(=O)c2ccccc2F)C(=O)NCCN2CCOCC2)c2ccccc21 the results were FadD28 binding -3.2, 3CLpro inhibitor -0.3, FBA Mtb inh -6.0, GDH-TPI inh 32.8* and BioA inh -1.4.
`O=C1c2ccccc2C(=O)N1/N=C/c1ccc(O)c(O)c1O` gave FadD28 binding 1.4, 3CLpro inhibitor 1.6, FBA Mtb inh 0.0, GDH-TPI inh 28.2 and BioA inh -1.1.
Cc1cc2cc3c(cc2nc1SCC(=O)O)OCCO3 was read as FadD28 binding -0.9, 3CLpro inhibitor -5.5, FBA Mtb inh 4.4, GDH-TPI inh 33.3* and BioA inh 0.6.
`CCCCNc1c(-c2ccc(SC(C)CC)cc2)nc2cnccn12` (configuration not stated) gave FadD28 binding -3.2, FBA Mtb inh 39.9*, GDH-TPI inh 19.4 and BioA inh -1.0.
Screening Cc1cc(C)nc(N/N=C/C=C/c2ccccc2)n1 returned FadD28 binding -2.6, 3CLpro inhibitor 0.2, FBA Mtb inh -2.5, GDH-TPI inh 34.2* and BioA inh -1.0.
`CCOC(=O)c1cc(=O)n2c(nc3ccccc32)[nH]1` gave FadD28 binding -4.1, FBA Mtb inh active, GDH-TPI inh 16.2 and BioA inh -0.9.
COc1cc(-c2nc3ccc(N4CCN(C)CC4)cc3[nH]2)cc(OC)c1OC was read as FadD28 binding -1.9, 3CLpro inhibitor -1.1, FBA Mtb inh active and GDH-TPI inh 11.0.
For CC1CC(=O)c2c(cc3c(-c4c(O)cc(O)c5c(O)c6c(cc45)OC(C)CC6=O)c(O)cc(O)c3c2O)O1 (configuration not stated) the results were FadD28 binding 13.2*, 3CLpro inhibitor -0.4, FBA Mtb inh -6.4, GDH-TPI inh 16.7 and BioA inh 2.3.
